# Reference: PubChem BioAssay (NCI)
# About 79,000 compounds went through this panel and 15% of them were active in at least one assay; those are over-represented in the sample as a whole. Values without a mark were called inactive. Active and inactive are the calls of the source. No stated cut-off is given here; in the data, active means growth inhibition above about 70%; inactive means the rest.
# Key:
# [1] = NCI Yeast Anticancer Drug Screen. Data for the rad52 strain (AID 147);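 further: 0% = growth of vehicle-treated control cultures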; conditions: S. cerevisiae rad52 mutant growth inhibition, active compounds read high
# Procedure, shortened: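 Here a repair-compromised yeast strain receives each compound; its growth is then quantified and normalised to vehicle-only controls.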
# [2] = NCI Yeast Anticancer Drug Screen. Data for the wt1 strain (AID 149);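 further: 0% = growth of vehicle-treated wt1 cultures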; conditions: S. cerevisiae wt1 strain (SPY 50644) growth inhibition, active compounds read high
# Procedure, shortened: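 wt1 yeast, compound-treated; % growth inhibition vs vehicle control.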
# [3] = NCI Yeast Anticancer Drug Screen. Data for the rad50EPP+ strain (AID 151);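 further: 0% = growth of vehicle-treated control cultures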; conditions: S. cerevisiae rad50 mutant strain, active compounds read high
# Procedure, shortened: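 Read-out is yeast growth inhibition relative to vehicle; cells used were the rad50EPP+ strain.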
# [4] = NCI Yeast Anticancer Drug Screen. Data for the mgt1 strain (AID 153); conditions: S. cerevisiae mgt1 mutant growth inhibition, active compounds read high
# Procedure, shortened: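 Measured: inhibition of mgt1 yeast growth by compound, normalized to vehicle-treated cultures.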
# [5] = NCI Yeast Anticancer Drug Screen. Data for the rad50 strain (AID 155);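 further: 0% = growth of vehicle-only cultures of the same strain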; conditions: S. cerevisiae rad50 strain growth inhibition, active compounds read high
# Procedure, shortened: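 Genetically altered yeast (DNA repair pathway); compound treatment; growth inhibition vs vehicle ctrl.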
# [6] = NCI Yeast Anticancer Drug Screen. Data for the mec2-1 strain (AID 157); conditions: S. cerevisiae mec2-1 strain, active compounds read high
# Procedure, shortened: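 Using mec2-1 yeast: add compound, measure growth, express inhibition versus vehicle-treated cultures.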
# [7] = NCI Yeast Anticancer Drug Screen. Data for the rad14 strain (AID 159);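 further: 0% = growth of vehicle-treated control cultures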; conditions: S. cerevisiae rad14 strain growth inhibition, active compounds read high
# Procedure, shortened: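 Test compounds were applied to a repair-deficient yeast strain. Its growth was then compared with that of cultures given vehicle alone, and inhibition was expressed relative to those controls.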
# [8] = NCI Yeast Anticancer Drug Screen. Data for the sgs1 mgt1 strain (AID 161);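 further: 0% = growth of cultures given vehicle only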; conditions: S. cerevisiae sgs1 mgt1 strain, active compounds read high
# Procedure, shortened: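 Yeast cells carrying a defined DNA-repair defect were exposed to test compounds. Growth inhibition was measured relative to vehicle-treated controls.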
# [9] = NCI Yeast Anticancer Drug Screen. Data for the CLN2oe strain (AID 163);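 further: 0% = growth of vehicle-only control cultures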; conditions: S. cerevisiae CLN2oe strain, active compounds read high
# Procedure, shortened: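 Whole-cell yeast growth assay. A strain engineered for altered cell-cycle control received compound, and inhibition relative to vehicle-treated cultures was recorded.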
# [10] = NCI Yeast Anticancer Drug Screen. Data for the cln2 rad14 strain (AID 165);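 further: 0% = growth equal to vehicle treated cultures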; conditions: S. cerevisiae cln2 rad14 strain, active compounds read high
# Procedure, shortened: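 Yeast strain cln2 rad14, bearing defects in cell cycle control and DNA repair, serves as the test system; values reflect growth inhibition compared with vehicle.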
# [11] = NCI Yeast Anticancer Drug Screen. Data for the bub3 strain (AID 167); conditions: S. cerevisiae bub3 mutant strain, active compounds read high
# Procedure, shortened: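 Yeast carrying a defined mutation is treated with each compound, and growth is compared with that of vehicle-exposed cells to give inhibition.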
# [12] = NCI Yeast Anticancer Drug Screen. Data for the mlh1 strain (AID 171);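 further: 0% = growth of vehicle-treated control cultures of the same strain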; conditions: S. cerevisiae mlh1 strain growth inhibition, active compounds read high
# Procedure, shortened: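 A yeast strain with a defined genetic lesion serves as the test organism. Cultures receive compound or vehicle, and growth is measured.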
# [13] = NCI Yeast Anticancer Drug Screen. Data for the sgs1 strain (AID 173);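 further: 0% = growth of vehicle-only control cultures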; conditions: S. cerevisiae sgs1 mutant, active compounds read high
# Procedure, shortened: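 A genetically defined yeast mutant is incubated with the test compound, and its growth is compared to that of the same strain given vehicle.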
# [14] = NCI Yeast Anticancer Drug Screen. Data for the mlh1 rad18 strain (AID 175); conditions: S. cerevisiae mlh1 rad18 strain growth inhibition, active compounds read high
# Procedure, shortened: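 Steps: expose repair-defective yeast to compound; measure growth; express inhibition against vehicle-treated controls.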
# [15] = NCI Yeast Anticancer Drug Screen. Data for the rad18 strain (AID 177); conditions: S. cerevisiae rad18 mutant growth inhibition, active compounds read high
# Procedure, shortened: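 Measured value is growth inhibition of a yeast strain bearing a DNA repair alteration, referenced to vehicle-treated cells.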
# [16] = NCI Yeast Anticancer Drug Screen. Data for the wt2 strain (AID 169);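 further: 0% = growth of vehicle-treated yeast cultures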; conditions: S. cerevisiae wt2 strain growth inhibition, active compounds read high
# Procedure, shortened: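 Treated yeast vs. vehicle-treated yeast: growth inhibition determined.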
# [17] = at 5.0 µM (retest, dose inferred, filed as 0.5)
# [18] = at 50.0 µM (retest, dose inferred, filed as 5.0)
structure (smiles),measurement,setting,value
O=C(NO)c1coc2ccccc2c1=O,growth inhibition,[1]; at 1.2 µM,-1%
same,growth inhibition,[1]; at 3.7 µM,-4%
same,growth inhibition,[1]; at 11.0 µM,-2%
same,growth inhibition,[1]; at 33.0 µM,-2%
same,growth inhibition,[1]; at 100.0 µM,9%
same,growth inhibition,[2]; at 1.2 µM,4%
same,growth inhibition,[2]; at 3.7 µM,-3%
same,growth inhibition,[2]; at 11.0 µM,-3%
same,growth inhibition,[2]; at 33.0 µM,-3%
same,growth inhibition,[2]; at 100.0 µM,0%
same,growth inhibition,[3]; at 1.2 µM,-2%
same,growth inhibition,[3]; at 3.7 µM,-6%
same,growth inhibition,[3]; at 11.0 µM,-3%
same,growth inhibition,[3]; at 33.0 µM,-5%
same,growth inhibition,[3]; at 100.0 µM,-1%
same,growth inhibition,[4]; at 1.2 µM,-2%
same,growth inhibition,[4]; at 3.7 µM,2%
same,growth inhibition,[4]; at 11.0 µM,-14%
same,growth inhibition,[4]; at 33.0 µM,-5%
same,growth inhibition,[4]; at 100.0 µM,9%
same,growth inhibition,[5]; at 1.2 µM,5%
same,growth inhibition,[5]; at 3.7 µM,-5%
same,growth inhibition,[5]; [17],-3%
same,growth inhibition,[5]; at 11.0 µM,1%
same,growth inhibition,[5]; at 33.0 µM,0%
same,growth inhibition,[5]; [18],24%
same,growth inhibition,[5]; at 50.0 µM,31.1%
same,growth inhibition,[5]; at 100.0 µM,15%
same,growth inhibition,[6]; at 1.2 µM,-3%
same,growth inhibition,[6]; at 3.7 µM,-5%
same,growth inhibition,[6]; [17],1%
same,growth inhibition,[6]; at 11.0 µM,-1%
same,growth inhibition,[6]; at 33.0 µM,-4%
same,growth inhibition,[6]; [18],10%
same,growth inhibition,[6]; at 50.0 µM,86.1% (active)
same,growth inhibition,[6]; at 100.0 µM,0%
same,growth inhibition,[7]; at 1.2 µM,0%
same,growth inhibition,[7]; at 3.7 µM,-1%
same,growth inhibition,[7]; at 11.0 µM,-1%
same,growth inhibition,[7]; at 33.0 µM,-2%
same,growth inhibition,[7]; at 100.0 µM,1%
same,growth inhibition,[8]; [17],15%
same,growth inhibition,[8]; [18],13%
same,growth inhibition,[8]; at 50.0 µM,62%
same,growth inhibition,[9]; at 1.2 µM,1%
same,growth inhibition,[9]; at 3.7 µM,2%
same,growth inhibition,[9]; at 11.0 µM,4%
same,growth inhibition,[9]; at 33.0 µM,8%
same,growth inhibition,[9]; at 100.0 µM,8%
same,growth inhibition,[10]; [17],-4%
same,growth inhibition,[10]; [18],16%
same,growth inhibition,[10]; at 50.0 µM,19.8%
same,growth inhibition,[11]; at 1.2 µM,-6%
same,growth inhibition,[11]; at 3.7 µM,-5%
same,growth inhibition,[11]; [17],13%
same,growth inhibition,[11]; at 11.0 µM,-2%
same,growth inhibition,[11]; at 33.0 µM,-2%
same,growth inhibition,[11]; [18],61%
same,growth inhibition,[11]; at 50.0 µM,13.7%
same,growth inhibition,[11]; at 100.0 µM,-5%
same,growth inhibition,[12]; at 1.2 µM,-1%
same,growth inhibition,[12]; at 3.7 µM,0%
same,growth inhibition,[12]; at 11.0 µM,-1%
same,growth inhibition,[12]; at 33.0 µM,1%
same,growth inhibition,[12]; at 100.0 µM,11%
same,growth inhibition,[13]; at 1.2 µM,-1%
same,growth inhibition,[13]; at 3.7 µM,-3%
same,growth inhibition,[13]; at 11.0 µM,-2%
same,growth inhibition,[13]; at 33.0 µM,-2%
same,growth inhibition,[13]; at 100.0 µM,6%
same,growth inhibition,[14]; [17],13%
same,growth inhibition,[14]; [18],10%
same,growth inhibition,[14]; at 50.0 µM,-7.15%
same,growth inhibition,[15]; at 1.2 µM,-2%
same,growth inhibition,[15]; at 3.7 µM,-3%
same,growth inhibition,[15]; at 11.0 µM,2%
same,growth inhibition,[15]; at 33.0 µM,-4%
same,growth inhibition,[15]; at 100.0 µM,25%
O=P(C(=S)Nc1c(Cl)cccc1Cl)(c1ccccc1)c1ccccc1,growth inhibition,[1]; at 1.2 µM,21%
same,growth inhibition,[1]; at 3.7 µM,24%
same,growth inhibition,[1]; at 11.0 µM,22%
same,growth inhibition,[1]; at 33.0 µM,24%
same,growth inhibition,[1]; at 100.0 µM,97% (active)
same,growth inhibition,[2]; at 1.2 µM,31%
same,growth inhibition,[2]; at 3.7 µM,25%
same,growth inhibition,[2]; at 11.0 µM,18%
same,growth inhibition,[2]; at 33.0 µM,24%
same,growth inhibition,[2]; at 100.0 µM,96% (active)
same,growth inhibition,[3]; at 1.2 µM,6%
same,growth inhibition,[3]; at 3.7 µM,8%
same,growth inhibition,[3]; at 11.0 µM,24%
same,growth inhibition,[3]; at 33.0 µM,19%
same,growth inhibition,[3]; at 100.0 µM,31%
same,growth inhibition,[4]; at 1.2 µM,11%
same,growth inhibition,[4]; at 3.7 µM,-16%
same,growth inhibition,[4]; at 11.0 µM,-11%
same,growth inhibition,[4]; at 33.0 µM,-1%
same,growth inhibition,[4]; at 100.0 µM,95% (active)
same,growth inhibition,[5]; at 1.2 µM,20%
same,growth inhibition,[5]; at 3.7 µM,8%
same,growth inhibition,[5]; [17],73% (active)
same,growth inhibition,[5]; at 11.0 µM,14%
same,growth inhibition,[5]; at 33.0 µM,1%
same,growth inhibition,[5]; [18],99% (active)
same,growth inhibition,[5]; at 50.0 µM,87.7% (active)
same,growth inhibition,[5]; at 100.0 µM,95% (active)
same,growth inhibition,[6]; at 1.2 µM,5%
same,growth inhibition,[6]; at 3.7 µM,9%
same,growth inhibition,[6]; [17],71% (active)
same,growth inhibition,[6]; at 11.0 µM,14%
same,growth inhibition,[6]; at 33.0 µM,7%
same,growth inhibition,[6]; [18],99% (active)
same,growth inhibition,[6]; at 50.0 µM,91% (active)
same,growth inhibition,[6]; at 100.0 µM,94% (active)
same,growth inhibition,[7]; at 1.2 µM,-13%
same,growth inhibition,[7]; at 3.7 µM,-14%
same,growth inhibition,[7]; at 11.0 µM,-16%
same,growth inhibition,[7]; at 33.0 µM,-18%
same,growth inhibition,[7]; at 100.0 µM,94% (active)
same,growth inhibition,[8]; [17],-6%
same,growth inhibition,[8]; [18],95% (active)
same,growth inhibition,[8]; at 50.0 µM,88.3% (active)
same,growth inhibition,[9]; at 1.2 µM,8%
same,growth inhibition,[9]; at 3.7 µM,21%
same,growth inhibition,[9]; at 11.0 µM,15%
same,growth inhibition,[9]; at 33.0 µM,16%
same,growth inhibition,[9]; at 100.0 µM,95% (active)
same,growth inhibition,[10]; [17],41%
same,growth inhibition,[10]; [18],96% (active)
same,growth inhibition,[10]; at 50.0 µM,89.9% (active)
same,growth inhibition,[11]; at 1.2 µM,0%
same,growth inhibition,[11]; at 3.7 µM,4%
same,growth inhibition,[11]; [17],21%
same,growth inhibition,[11]; at 11.0 µM,14%
same,growth inhibition,[11]; at 33.0 µM,11%
same,growth inhibition,[11]; [18],75% (active)
same,growth inhibition,[11]; at 50.0 µM,89% (active)
same,growth inhibition,[11]; at 100.0 µM,97% (active)
same,growth inhibition,[16]; at 1.2 µM,21%
same,growth inhibition,[16]; at 3.7 µM,8%
same,growth inhibition,[16]; at 11.0 µM,15%
same,growth inhibition,[16]; at 33.0 µM,35%
same,growth inhibition,[16]; at 100.0 µM,96% (active)
same,growth inhibition,[13]; at 1.2 µM,25%
same,growth inhibition,[13]; at 3.7 µM,13%
same,growth inhibition,[13]; at 11.0 µM,3%
same,growth inhibition,[13]; at 33.0 µM,18%
same,growth inhibition,[13]; at 100.0 µM,95% (active)
same,growth inhibition,[14]; [17],60%
same,growth inhibition,[14]; [18],98% (active)
same,growth inhibition,[14]; at 50.0 µM,87.2% (active)
same,growth inhibition,[15]; at 1.2 µM,-12%
same,growth inhibition,[15]; at 3.7 µM,-20%
same,growth inhibition,[15]; at 11.0 µM,-22%
same,growth inhibition,[15]; at 33.0 µM,-12%
same,growth inhibition,[15]; at 100.0 µM,96% (active)
